The list is not random: actives were taken first. Their share in the collection is about 2.1%.
mut p53 SMM = binders of human mutant p53; 17,000 tested, 0.4% active; small molecule microarray binding, anti-GST fluorescence; AID 624136; calls only;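 active = compounds whose four printed spots each glow above background more than chance allows, each with a p-value under 7%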
STAT3 SMM = binders of human STAT3 | P40763 | Small molecule microarray, His-STAT3 binding, anti-His fluorescence | calls only | 17,000 tested, 0.2% active;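 active = compounds whose four printed spots each show fluorescence over background unusually high for their array block, chance value under 7%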
NFkB binder = binds human NF-kappa-B p105 on microarray; P19838; Small molecule microarray, anti-His fluorescence binding; calls only; 17,000 tested, 1.3% active; AID 624139;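 active = spot fluorescence over background significantly raised, with a chance value under 7% in all four replicate spots of the compound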;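 note: probe protein is his-tagged human p50 processed subunit at 1 µg/ml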
c-Myc SMM = c-Myc (human) binding | P01106 | small molecule microarray, His-c-Myc binding, anti-His fluorescence | calls only | 17,000 tested, 1.5% active | AID 624141;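 active = spot fluorescence over background with P-value below 7% in all four replicate spots, showing protein binding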
Each line names hits and unclear results; the compound was inactive in the other large screens.

O=C1O[C@H](c2ccccc2)[C@H](c2ccccc2)N2[C@H]1[C@@H](C(=O)N1CCCCCCC1)[C@]1(C(=O)Nc3ccccc31)[C@H]2c1ccc(O)cc1	mut p53 SMM active, NFkB binder active, c-Myc SMM active
C[C@@H]1O[C@@H](Oc2ccc(-c3coc4cc(O[C@@H]5O[C@@H](C)[C@H](O)[C@@H](O)[C@H]5O)ccc4c3=O)cc2)[C@H](O)[C@H](O)[C@H]1O	none
C[C@@H]1O[C@@H](O[C@H]2[C@H](O[C@H]3CC[C@@]4(C)C(CC[C@]5(C)C4CC=C4C6CC(C)(C)CC[C@]6(C(=O)O)CC[C@]45C)[C@]3(C)CO)OC[C@H](O)[C@@H]2O)[C@H](O)[C@H](O)[C@H]1O (stereo partly drawn)	NFkB binder active
C[C@@H]1O[C@@H](O[C@H]2[C@H](O[C@H]3[C@H](O[C@H]4CC[C@@]5(C)C(CC[C@]6(C)C5CC=C5[C@@H]7CC(C)(C)C[C@@H](O)[C@]7(C)CC[C@]56C)[C@@]4(C)CO)O[C@H](C(=O)O)[C@@H](O)[C@@H]3O)OC[C@H](O)[C@@H]2O)[C@H](O)[C@H](O)[C@H]1O (stereo partly drawn)	mut p53 SMM active, c-Myc SMM active
COC(=O)C(CC#Cc1ccc2c(c1)[C@]1(C(=O)N2)[C@H](C(N)=O)[C@H]2C(=O)O[C@H](c3ccccc3)[C@H](c3ccccc3)N2[C@@H]1c1ccccc1OCCO)C(=O)OC	mut p53 SMM active
COC(=O)C(CC#Cc1ccc2c(c1)[C@]1(C(=O)N2)[C@H](c2ccc(OCCO)cc2)N2[C@H](c3ccccc3)[C@H](c3ccccc3)OC(=O)[C@H]2[C@@H]1C(=O)N1CCCCCCC1)C(=O)OC	mut p53 SMM active
COC(=O)c1cc(C)cc(O)c1C(=O)c1c(O)cccc1O	none
C[C@@H]1O[C@@H](O[C@H]2[C@H](O[C@H]3[C@H](O)[C@@H](C(=O)O)O[C@@H](O[C@H]4CC[C@@]5(C)C(CC[C@]6(C)C5CC[C@]57OC[C@@]8(CCC(C)(C)CC85)[C@H](O)C[C@]76C)C4(C)C)[C@@H]3O[C@@H]3O[C@H](CO)[C@@H](O[C@@H]4OC[C@@H](O)[C@H](O)[C@H]4O)[C@H](O)[C@H]3O)O[C@H](CO)[C@H](O)[C@@H]2O)[C@H](O)[C@H](O)[C@H]1O (stereo partly drawn)	NFkB binder active, c-Myc SMM active
CCc1c(C)sc(NC(=S)NCc2cc(C)n(C)n2)c1C(=O)OC	none
O=C1O[C@H](c2ccccc2)[C@H](c2ccccc2)N2[C@H]1[C@@H](C(=O)N1CCCCCCC1)[C@]1(C(=O)Nc3ccc(C#CC4=CCCCC4)cc31)[C@H]2c1ccc(OCCO)cc1	mut p53 SMM active, NFkB binder active, c-Myc SMM active
O=C1C[C@H](c2ccc(O)cc2)Oc2c1c(O)cc(O)c2[C@@H]1C(=O)c2c(O)cc(O)cc2O[C@H]1c1ccc(O)cc1	none
C=CCOC(=O)[C@H]1[C@@H]2C(=O)O[C@@H](c3ccccc3)[C@@H](c3ccccc3)N2[C@@H](c2ccc(OCCOC(=O)[C@@H]3C[C@@H]4C(=O)N5CCC[C@H]5C(=O)N4[C@@H]3c3ccc(O)cc3)cc2)[C@]12C(=O)Nc1ccc(I)cc12	none
CC1(C)CC[C@]2(C(=O)O)CC[C@]3(C)C(=CCC4[C@@]5(C)CC[C@H](O[C@@H]6O[C@H](CO)[C@@H](O)[C@H](O)[C@H]6O)[C@@](C)(CO)C5CC[C@]43C)[C@@H]2C1 (stereo partly drawn)	none
C[C@@H]1CCCCO[C@H](CN(C)C(=O)Nc2cccc3ccccc23)[C@@H](C)CN([C@@H](C)CO)C(=O)c2cc(NC(=O)c3ccncc3)ccc2O1	NFkB binder active, c-Myc SMM active
C=CCOC(=O)[C@@H]1[C@H]2C(=O)O[C@H](c3ccccc3)[C@H](c3ccccc3)N2[C@H](c2ccc(OCCOC(=O)[C@@H]3C[C@@H]4C(=O)N[C@@H](CC(C)C)C(=O)N4[C@@H]3c3ccc(O)cc3)cc2)[C@@]12C(=O)Nc1ccc(I)cc12	none
CC(=O)c1cccc(NC(=O)CCN2C(=O)C3CC=C(Cl)CC3C2=O)c1 (stereo not drawn)	none
O=C(CN1C(=O)C2C3C=CC(C4CC34)C2C1=O)Oc1ccccc1C(=O)Oc1ccccc1 (stereo not drawn)	none
O=C1O[C@H](c2ccccc2)[C@H](c2ccccc2)N2[C@H]1[C@@H](C(=O)N1CCCCCCC1)[C@]1(C(=O)Nc3ccccc31)[C@H]2c1ccc(OCCO)cc1	mut p53 SMM active, NFkB binder active, c-Myc SMM active
